# Bioassay records deposited in PubChem BioAssay by National Center for Advancing Translational Sciences (NCATS).
# HT1080NT lethal – kills 2HG-producing HT-1080-NT fibrosarcoma cells; HT-1080-NT fibrosarcoma viability, CellTiter-Glo ATP luminescence, 48 h; Potency, µM (titrated, usually from 46.1 µM), for the others: at the highest dose activity, negative = less viability, actives largely listed as cytotoxic; 360,000 tested, 1.6% active; AID 686970;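 further: NT is the 2HG producing partner of a matched IDH1 knockdown line; potency means the concentration at half of the fitted maximal effect; 0% = DMSO-treated cells and -100% = media-only wells without cells; nearly all actives have a fitted effect of over 55% in size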
#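 Viability by CellTiter-Glo luminescence after 48 h compound exposure at 37C of HT-1080-NT cells (750/well, RPMI, 5% FBS). % activity scaled between DMSO wells and medium-only wells, then curve-fitted and categorized by curve class.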
# uPA surface inh – inhibitors of cell surface uPA generation; 330,000 tested, 0.31% active; cell surface uPA generation assay, qHTS; Potency, µM (top dose mostly 38.3 µM), inactives show at the top dose activity change, negative = inhibition, most hits filed as inhibitors; active means well fitted inhibition curve with a large enough effect; inconclusive means small, poorly fitted or top-dose-only effect; inactive means no such curve, though single readings can be large or run the other way; tested in mouse RAW 264.7 cells; further: potency means the concentration at half of the fitted maximal effect; nearly all actives have a fitted effect of over 55% in size
# DT40 TDP1 CPT – DT40-hTDP1 cell growth loss with CPT | 420,000 tested, 12% active | chicken DT40 Tdp1-/-;hTDP1 cells + 20 nM CPT, ATP luminescence, 48 h | Potency, µM (highest dose often 46.2 µM), for inactives: at the top dose activity change, negative = growth inhibition, usual class: inhibitors; further: potency means the concentration at half of the fitted maximal effect; nearly all actives have a fitted effect of over 55% in size
#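 Cell growth measured by CellTiter-Glo luminescence after a minimum 48 h, 37 C compound exposure with 20 nM CPT in Tdp1-knockout DT40 cells stably expressing hTDP1, seeded 400/well; qHTS titration format.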
# HT1080 IDH1KD tx – HT-1080 IDH1 knockdown cell toxicity (counter line). HT-1080 IDH1 knockdown viability, ATP luminescence, 48 h. 360,000 tested, 2% active. Potency, µM (highest dose often 46.1 µM), for inactives: at the highest dose activity, negative = toxicity, actives largely listed as cytotoxic. AID 686971;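 further: potency means the concentration at half of the fitted maximal effect; 0% = DMSO wells and -100% = cell-free medium wells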
#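 Luminescent ATP read-out (CellTiter-Glo, 10 min at room temperature) after 48 h compound exposure at 37 °C gave viability of IDH1-knockdown HT-1080 cells. Activity was normalised to DMSO and cell-free wells, then fitted as concentration-response curves.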
# IL-1B inflam inh – inflammasome signaling inhibition, IL-1 beta readout | AID 743279 | THP-1 LPS/ATP IL-1B secretion, AlphaLISA, 16 h; hits give low values | activity change, % at 57.5 µM | 360,000 tested, 4.7% active; in the data active means activity change below about -50%; inconclusive means mostly about -30% to -49%
#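 Secreted IL-1B measured by AlphaLISA bead assay after 16 h compound exposure of THP-1 cells; compounds (final up to 57.5 uM) added 1 h before LPS (250 ng/mL) and ATP (1.25 mM) stimulation; lower signal means less secretion.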
# TDP1 cell noCPT – qHTS for Inhibitors of human tyrosyl-DNA phosphodiesterase 1 (TDP1): qHTS in cells in absence of CPT. 420,000 tested, 15% active. Potency, µM (doses to about 46.2 µM), for inactives: at the highest dose activity change, negative = growth inhibition, most hits filed as inhibitors. AID 686978, 2013. DT40 Tdp1-/- hTDP1 cells, no CPT, ATP luminescence, 48 h; further: potency means the concentration at half of the fitted maximal effect; nearly all actives have a fitted effect of over 55% in size
#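 Cells were dispensed at 400 per well, compounds added by pin tool, plates incubated ≥48 hr at 37 °C, then CellTiter-Glo added for 30 min at room temperature before luminescence reading. Line: DT40 Tdp1-/- complemented with hTDP1; camptothecin omitted.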
# * marks the source's active call; other numbers are inactive results; u = inconclusive; x = no result given. Shown are actives, neighbours in structure and some others; about 19% of the full set was active somewhere. Unless noted, the call rests on the fitted dose curve; in most records, active means well fitted curve in the direction sought with a large enough effect; inconclusive means small, poorly fitted or top-dose-only effect, or another doubt; inactive means no such curve, though single readings can be large; an effect the other way counts as inactive or inconclusive. Unless noted, on the % scale 0 is the no-effect control and ±100 the full control effect.
SMILES,HT1080NT lethal,uPA surface inh,DT40 TDP1 CPT,HT1080 IDH1KD tx,IL-1B inflam inh,TDP1 cell noCPT
O=C(NCC1CCCO1)c1[nH]c(C(F)(F)F)nc1-c1ccccc1 (centres undefined),-3%,x,-5%,9%,4,11%
Cc1c(F)cccc1NS(=O)(=O)c1ccc(N2CCCC2=O)cc1,7%,1%,23%,8%,12,-17%
CC1=CC2=NC(=O)/C(=C\c3ccc(-c4cccc(Cl)c4)o3)C(=N)N2O1,10µM*,-2%,4.6µM*,8.2µM*,23,2.6µM*
c1ccc2sc(Nc3nc4cc5c(cc4s3)OCO5)nc2c1,-15%,-4%,23µM*,-11%,19,u
COc1cc(CNCCc2c[nH]c3ccccc23)ccc1OCc1ccc(F)cc1,-23%,1%,15µM*,u,-103*,18µM*
COCCn1cnc2c(c1=O)c1nc3ccccc3nc1n2/N=C/c1ccc(OC)c(OC)c1,12%,3%,18µM*,9%,9,16µM*
C[C@H]1CN([C@@H](C)CO)C(=O)c2cc(Br)cnc2O[C@H]1CN(C)S(=O)(=O)c1ccccc1F,10%,x,3%,9%,7,u
CC(=O)Nc1cccc(C(=O)Nc2ccc(S(=O)(=O)N3CCCCC3)cc2)c1,7%,2%,u,0%,13,15µM*
Cc1ccc(C(=O)c2cn(Cc3cc(C)ccc3C)c3nc(C)ccc3c2=O)cc1,x,x,u,x,x,21µM*
CN1CCN(C(=O)CN2C(=O)COc3ccc(S(=O)(=O)N4CCOCC4)cc32)CC1,7%,0%,7%,11%,4,25%
CCCN1C(=O)c2cc(C(=O)Nc3cccc(C(C)=O)c3)ccc2C1Nc1cccc(C(C)=O)c1 (centres undefined),u,-10%,8.2µM*,-1%,0,15µM*
CCCCC[C@@H]1[C@H]2[C@H]3C(=O)N(c4ccccc4)C(=O)[C@H]3CC(=O)[C@H]2[C@H](c2ccccc2)N1S(=O)(=O)c1ccc(C)cc1,1%,x,20%,5%,12,2%
O=C(Nc1ccc(Cl)cc1C(=O)c1ccccn1)c1ccccc1,4%,x,-3%,0%,7,u
CCc1nn(Cc2c(C)cc(C)cc2C)c(=O)c2cc3cc(C)ccc3n12,x,x,-29%,x,x,0%
O=C(CSc1nnc(Nc2ccccc2)s1)NCC1CCCO1 (centres undefined),3%,9%,-6%,2%,21,0%
CCOC(=O)C1(CCOc2ccccc2)CCN(Cc2cnc(C)[nH]2)CC1,-11%,4%,2%,-11%,-94*,u
O=[N+]([O-])c1cccc(N/N=C/c2cc([N+](=O)[O-])ccc2O)c1,23µM*,6%,2%,15µM*,-9,u
COc1ccc2c(c1)CC(C(=O)Nc1ccc(Br)c(C)c1)CO2 (centres undefined),x,x,-30%,x,x,u
COCCNC(=O)C1CCCN(Cc2ccccc2F)CC1 (centres undefined),9%,x,-26%,1%,11,1%
O=C1C=C(NC2=CC3OC(c4ccccc4)OCC3OC2=O)CCC1 (centres undefined),-26%,-3%,8.2µM*,21µM*,-117*,9.2µM*
CCC(=O)Nc1nc2ccccc2n1Cc1ccc(C)cc1,u,0%,12µM*,-20%,16,10µM*
O=C(Nc1cc2c(cc1Cl)-c1ccc([N+](=O)[O-])cc1C2=NO)C(F)(F)F,8%,7%,u,6%,-65*,23µM*
Cc1cnn(CCC(=O)NNC(=S)Nc2cccc(Cl)c2)c1,0.79µM*,x,-21%,0.71µM*,10,2%
COc1ccc(-c2cn3ccccc3n2)cc1OC,u,x,u,u,22,u
OCC1(Cc2ccc(Cl)cc2)CCN(Cc2ccccc2F)CC1,u,-1%,u,u,-26,u
SMILES,HT1080NT lethal,uPA surface inh,DT40 TDP1 CPT,HT1080 IDH1KD tx,IL-1B inflam inh,TDP1 cell noCPT
COc1ccc(N2CCN(CCCNC(=O)c3cnn(-c4ccc(C)cc4)c3-n3cccc3)CC2)cc1,x,x,5.8µM*,x,x,5.2µM*
COc1ccc(C)cc1NS(=O)(=O)c1ccc2c(c1)N(C)CCO2,4%,0%,u,-6%,20,15µM*
Cn1cc(-c2cc3n(n2)CCC(=O)N3CCCC(=O)NCc2ccc(F)cc2)c2ccccc21,x,x,16µM*,x,x,u
CCCCCCCCCCCCCCCC[n+]1ccc(CC(O)c2c(C)[nH]c3ccccc23)c2ccccc21 (centres undefined),x,x,1.6µM*,x,x,1.3µM*
O=C(NC1CC(=O)N(c2cccc(F)c2)C1)c1cc2ccccc2o1 (centres undefined),x,x,-27%,x,x,u
COc1cc(SC)ccc1C(=O)N1CCc2ccccc21,-3%,1%,21µM*,-24%,-15,u
CC(C)C[C@H](N)c1nnc(S(=O)(=O)Cc2ccc(F)cc2)o1,u,-15%,1.3µM*,u,-117*,2.1µM*
COc1cc(-c2cnc3c(NC=O)cc(-c4ccc(S(C)(=O)=O)cc4)cn23)cc(OC)c1OC,u,x,16µM*,u,22,18µM*
CCc1ccc(C(c2c(C)nn(-c3ccccc3)c2N)c2c(C)nn(-c3ccccc3)c2N)cc1,-1%,1%,u,-15%,-67*,u
Cc1cccc2cc(/C=C3\N=C(c4ccccc4)OC3=O)c(N3CCOCC3)nc12,1%,2%,u,13%,14,23µM*
CCOC(=O)c1ccc(NC(=O)Cn2cnc3sc(C(=O)OCC)c(C)c3c2=O)cc1,x,x,-27%,x,x,-10%
CN(C(=O)c1ccc(NC(=O)Cc2cccc(NC(=O)C3CCCN(C(=O)C4CCC4)C3)c2)cc1)C1CC1 (centres undefined),-2%,u,-18%,-6%,-2,u
CCOCCn1c(CN2CCN(c3cccc(Cl)c3)CC2)nc2c1c(=O)n(C)c(=O)n2C,-19%,-22%,7.3µM*,-5%,16,5.2µM*
FC(F)(F)c1nc(SCc2ccccc2)n[nH]1,1%,1%,-5%,11%,8,u
Cc1cc(S(=O)(=O)NC2CCN(Cc3ccccc3)CC2)c(C)cc1Cl,u,-2%,u,21µM*,-96*,u
O=C(/C=C/c1ccc2ccccc2n1)N1CCN(S(=O)(=O)c2ccc(F)cc2)CC1,-23%,u,u,u,-89*,u
